This note sets out measurements from PubChem BioAssay.

Activity calls are given as the source filed them.

One assay concerns the target Albumin (Bos taurus) (UniProt P02769). The assay can be described thus: bovine serum albumin binders on microarray, profiling panel, artefact control for SMM control protein annotation, biochemical, small-molecule microarray, Alexa647 label, 635/667 nm fluorescence (AID 1118).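 Further: score merges 667 nm emission intensity and signal-to-noise per printed compound spot.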 The settings on record: BSA-A647 binding, fluorescence 635 nm, higher = more signal.
Assay [1] in a line: small-molecule microarray binders of probe aXIP, primary screen, biochemical, NeuroSMM set, 635/667 nm fluorescence (AID 1119).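 Further: probe is the protein aXip251-270 applied at 1 µg/mL to compound-printed slides; binding of probe to printed compounds measured as 667 nm fluorescence plus signal to noise.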 The settings on record: higher = more signal, called active from +8 up or from −8 down.
The nature of assay [2]: small-molecule binders of probe aNOTCH3, primary screen, biochemical, small-molecule microarray, 635/667 nm fluorescence (AID 1120).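 Further: probe is a biotin-tagged antibody raised against NOTCH3 rather than NOTCH3 protein; score merges spot fluorescence near 667 nm with spot signal to noise.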 The note with it: higher = more signal.
Assay [3] in a line: small-molecule binders of probe aNOTCH2, primary screen, biochemical, small-molecule microarray, 635/667 nm fluorescence (AID 1121).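 Further: score merges feature fluorescence read at 667 nm with its signal to noise.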 The settings on record: higher = more signal.
In assay [4] the target is Carbonic anhydrase 2 (Homo sapiens) (UniProt P00918). The assay can be described thus: CAII small-molecule binders, profiling panel, biochemical, small-molecule microarray, Alexa647-labelled CAII (AID 1122). The note with it: CAII-A647 binding fluorescence, higher = more signal.
A short description of assay [5]: COS7 lysate on small-molecule microarray, probe aHis, 635 nm (AID 1123).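 Further: z-score combines 667nm fluorescence intensity with signal-to-noise per printed compound spot.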 The settings on record: COS7 cell lysate, fluorescence, higher = more signal.
Assay [6] can be described thus: compound binding in COS7 lysate, probe aLAP1, primary screen, cell lysate, small-molecule microarray (AID 1124).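 Further: lysate comes from COS7 cells expressing LAP1 and is applied at 0.3 µg/mL; score merges spot fluorescence near 667 nm with signal-to-noise over triplicate slides.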 The note with it: probe aLAP1, fluorescence, higher = more signal.
A further assay has as its system Sam68 (KHDRBS1). The assay can be described thus: Sam68 small-molecule binders, primary screen, biochemical, small-molecule microarray, 635 nm fluorescence (AID 1125).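 Further: score merges 667 nm channel intensity with signal to noise over triplicate slides.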 The note with it: small-molecule microarray binding, higher = more signal.
Assay [7] deals with Chordin-like protein 2 (CHRDL2). The assay can be described thus: CHRDL2 small-molecule binders, primary screen, biochemical, small-molecule microarray, 635 nm fluorescence (AID 1126).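 Further: printed compound slides probed with Chrdl2 protein at 4 µg/mL for 1 h at 4 C; score merges 667 nm emission intensity with signal to noise over three replicate slides.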 The note with it: small-molecule microarray binding, fluorescence 635 nm; higher = more signal.
The target of assay [8] is Concanavalin-A (Canavalia ensiformis) (UniProt P02866). The assay can be described thus: ConA small-molecule binders, primary screen, artefact control for SMM control protein annotation, biochemical, small-molecule microarray, Alexa647 label, 635 nm (AID 1127).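 Further: z combines 667 nm emission intensity with signal-to-noise across three replicate slides.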 The settings on record: ConA-A647 binding fluorescence, higher = more signal.
Chain of Concanavalin-A (Canavalia ensiformis) (P02866 whole entry, looked up): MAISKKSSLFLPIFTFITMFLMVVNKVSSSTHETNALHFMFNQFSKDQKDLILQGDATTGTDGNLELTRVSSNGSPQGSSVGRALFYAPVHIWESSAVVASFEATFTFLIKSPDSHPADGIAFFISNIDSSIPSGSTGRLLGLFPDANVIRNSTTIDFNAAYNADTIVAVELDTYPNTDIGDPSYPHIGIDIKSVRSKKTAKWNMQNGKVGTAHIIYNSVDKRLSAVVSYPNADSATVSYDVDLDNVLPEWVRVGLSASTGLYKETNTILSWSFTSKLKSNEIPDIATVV

Chain of Albumin (Bos taurus) (P02769 whole entry, looked up): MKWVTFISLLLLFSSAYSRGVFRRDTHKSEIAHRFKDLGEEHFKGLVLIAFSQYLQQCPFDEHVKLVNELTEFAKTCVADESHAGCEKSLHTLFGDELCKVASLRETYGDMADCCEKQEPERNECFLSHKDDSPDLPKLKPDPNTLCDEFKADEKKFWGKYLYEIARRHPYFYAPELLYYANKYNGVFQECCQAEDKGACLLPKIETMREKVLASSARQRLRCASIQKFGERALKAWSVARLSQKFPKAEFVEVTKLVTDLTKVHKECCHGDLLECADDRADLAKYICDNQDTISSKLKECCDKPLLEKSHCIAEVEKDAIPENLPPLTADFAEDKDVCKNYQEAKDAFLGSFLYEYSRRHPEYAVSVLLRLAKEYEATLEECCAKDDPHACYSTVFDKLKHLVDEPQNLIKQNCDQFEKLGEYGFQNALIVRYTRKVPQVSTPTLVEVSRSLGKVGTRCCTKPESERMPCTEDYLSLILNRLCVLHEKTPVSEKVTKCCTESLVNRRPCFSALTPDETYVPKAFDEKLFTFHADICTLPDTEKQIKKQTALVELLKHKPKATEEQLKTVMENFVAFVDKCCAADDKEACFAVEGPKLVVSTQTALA

Take `CC(C)NC(=O)[C@@]1(c2ccc([N+](=O)[O-])cc2)CC(=O)N(C(C)C)[C@@H]1c1ccc(CO)cc1`: the composite z-score in the assay with Albumin (Bos taurus) is 0.697; in assay [2] it was -0.399; in assay [3], -0.176; in [4] it was 0.718; in assay [5] it was 0.859; in assay [6] it was 0.723. Besides, the composite z-score in the assay with Sam68 (KHDRBS1) is 0.0001; in [7] it was -1.66; in [8] it was -0.0183. The composite Z-score in assay [1] was 0.461 (inactive).
In the case of `O=C1O[C@@H](c2ccccc2)[C@@H](c2ccccc2)N2[C@@H](c3ccc(O)cc3)[C@]3(C(=O)Nc4ccccc43)[C@@H](C(=O)N3CCCCCCC3)[C@H]12`, the composite z-score with Albumin (Bos taurus) stood at 0.875; in [2] it was 1.82; in assay [3], 0.464; in assay [4] it was 0.89; in assay [5], 3.78; in [6], 1.14. For the same molecule, the figures for the composite z-score (with Sam68 (KHDRBS1); in assay [7]; in [8]) were 1.29, 1.11 and 1.17, respectively. Also, the composite Z-score in [1] was 5.98 (inactive).
Take `CS(=O)(=O)CCOC(=O)C1=CC(c2ccc(CO)cc2)=CC(c2cccs2)N(Cc2cccc(OC(F)(F)F)c2)C=C1C(=O)OCCS(C)(=O)=O` (stereo not given): the composite z-score with Albumin (Bos taurus) was 0.735; in assay [2], 0.152; in assay [3] it was -0.0259; in [4], 0.664; in assay [5], 1.68; in [6] it was 0.442. Also, the values for the composite z-score (with Sam68 (KHDRBS1); in assay [7]; in [8]) were 1.13, 0.217 and 0.911, respectively. Besides, the composite Z-score in assay [1] is -0.0662 (inactive).
For `C[N+](C)(C)CCCCNC(=O)[C@H]1C[C@H]2C(=O)N3CCC[C@H]3C(=O)N2[C@H]1c1ccc(O)cc1`, the composite z-score in the assay with Albumin (Bos taurus) is -0.926; in assay [2], 0.0793; in assay [3], -0.0449; in assay [4] it was 0.627; in assay [5], 2.08; in assay [6], 0.625. The composite z-score in the assay on Sam68 (KHDRBS1) worked out at 0.895; in assay [7], 1.21; in assay [8], 1.09. The composite Z-score in assay [1] is -0.388 (inactive).
For the molecule `O=C(NCc1ccccc1)[C@@H]1c2ccccc2C(=O)N(C2CCCCC2)[C@H]1c1ccc(CO)cc1`, the composite z-score was 0.654 with Albumin (Bos taurus); -0.112 in [2]; -0.286 in assay [3]; 0.795 in assay [4]; 0.642 in assay [5]; 1.78 in [6]. Also, the composite z-score is 0.467 in the assay on Sam68 (KHDRBS1), -0.475 in assay [7] and 0.335 in assay [8]. Further, the composite Z-score in assay [1] was 0.142 (inactive).
Turning to `COCCOC(=O)N1C(=O)[C@@]2(c3cc(C#CC4=CCCCC4)ccc31)[C@H](C(=O)N1CCN(c3ncccn3)CC1)[C@H]1C(=O)O[C@H](c3ccccc3)[C@H](c3ccccc3)N1[C@@H]2c1ccc(OCCO)cc1`, the composite z-score with Albumin (Bos taurus) is 0.565; in [2] it was -0.0345; in assay [3], 0.108; in assay [4], 0.278; in assay [5] it was 0.676; in assay [6] it was 0.358. For the same molecule, the composite z-score in the assay with Sam68 (KHDRBS1) is 1.17; in assay [7], 0.926; in [8], 1.04. Moreover, in assay [1], the composite Z-score was -0.274 (inactive).
`CC1CC/C=C\[C@H]2OC34C=CCN(CCN5CCOCC5)C(=O)[C@H]3N(CCCCCO)C(=O)[C@@H]4C2C(=O)O1` (stereo not given in full): the composite z-score is -1.19 with Albumin (Bos taurus); -0.178 in assay [2]; -0.175 in assay [3]; 0.899 in [4]; -0.471 in assay [5]; -0.653 in assay [6]. Moreover, the results for the composite z-score (with Sam68 (KHDRBS1); in assay [7]; in assay [8]) were -1.25, -0.191 and -0.233, respectively. Also, in [1], the composite Z-score is 0.905 (inactive).
As to `COCCOC(=O)N1C(=O)[C@@]2(c3ccccc31)[C@H](c1ccc(O)cc1)N1[C@H](c3ccccc3)[C@H](c3ccccc3)OC(=O)[C@H]1[C@@H]2C(N)=O`, the composite z-score with Albumin (Bos taurus) was 0.436; in assay [2] it was -0.27; in assay [3] it was -0.114; in assay [4], 0.711; in assay [5], 0.531; in assay [6] it was -0.0821. Besides, the composite z-score with Sam68 (KHDRBS1) was -0.764; in [7] it was -1.04; in assay [8] it was 0.035. Also, the composite Z-score in assay [1] was 0.313 (inactive).
Regarding `C=CCC(OC(C)=O)[C@@H]1[C@@H](N(Cc2ccc(-c3cccc(C(F)(F)F)c3)o2)C(=O)Cc2ccc(OC)cc2)c2cc(OCCCO)ccc2N1C(=O)Cc1ccc(OC)cc1` (stereo not given in full), the composite z-score was 0.478 with Albumin (Bos taurus); -0.193 in assay [2]; -0.193 in assay [3]; 0.158 in assay [4]; 0.043 in assay [5]; -0.39 in [6]. Further, the results for the composite z-score (with Sam68 (KHDRBS1); in assay [7]; in assay [8]) were -0.399, 0.292 and -0.947, respectively. The composite Z-score in [1] was -0.784 (inactive).
On to `C=C(C)[C@@H]1CC=C(C(O)C2C=CC3C(=O)N(Cc4ccccc4)C(=O)C3N2n2cnnc2)CC1` (stereo not given in full), for which the composite z-score with Albumin (Bos taurus) is 0.936; in assay [2] it was 0.0297; in [3] it was -0.0907; in assay [4] it was 0.751; in [5], 0.341; in [6], -0.24. The composite z-score in the assay with Sam68 (KHDRBS1) was -0.0341; in assay [7], -0.918; in [8] it was 0.317. For the same molecule, the composite Z-score in assay [1] was -0.619 (inactive).
For `C=CC[C@@]1(C(=O)NCCN2CCOCC2)N=C(c2ccc(OCCCO)cc2)O[C@@H]1c1ccccc1CN=[N+]=[N-]`, the composite z-score was 0.831 with Albumin (Bos taurus); -0.434 in assay [2]; -0.397 in assay [3]; 0.556 in [4]; 2.9 in [5]; 0.895 in [6]. Also, the values for the composite z-score (in the assay on Sam68 (KHDRBS1); in assay [7]; in [8]) were 1.2, 0.055 and 0.85, respectively. Moreover, the composite Z-score in assay [1] is -0.0095 (inactive).
